{
  "source": "the supplement of paper PMC6805474",
  "data": [
    {"system": "Schistosoma mansoni schistosomula (LE)", "assay": "XTT viability relative to DMSO control; higher = more viable (less active)", "settings": "72 h; 10 µM", "procedure": "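XTT/PMS was then added for a further 24 h (72 h total) and A450 was read. % viability = (sample - heat-killed control)/(DMSO control - heat-killed control) x 100, from duplicate wells in two independent experiments.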", "units": {"XTT viability": "%"}, "values": [
      {"molecule": "O=C(NCCc1ccccc1)c1cc(-c2cccnc2)cnc1NCC1CC1", "XTT viability": 85.9},
      {"molecule": "CNC(=O)c1cc(S(=O)(=O)N2CCN(c3ccccn3)CC2)cs1", "XTT viability": 73.4},
      {"molecule": "CO[C@H]1/C=C/O[C@@]2(C)Oc3c(C)c(O)c4c(O)c(/c(=C/NN5CCN(C)CC5)c(O)c4c3C2=O)=N\\C(=O)/C(C)=C\\C=C/[C@H](C)[C@H](O)[C@@H](C)[C@@H](O)[C@@H](C)[C@H](OC(C)=O)[C@@H]1C", "XTT viability": 116},
      {"molecule": "O=C(NC1CC1)c1ccc(CSCc2ccccc2Cl)o1", "XTT viability": 114},
      {"molecule": "CO[C@@H](C(=O)N1Cc2[nH]nc(NC(=O)c3ccc(N4CCN(C)CC4)cc3)c2C1)c1ccccc1", "XTT viability": 97.4},
      {"molecule": "O=C(C(Cc1c[nH]c2ccccc12)NS(=O)(=O)c1ccc(Cl)cc1)N1CCCCC1", "note": "(stereo not given)", "XTT viability": 96.4},
      {"molecule": "COc1ccc(CCN2CCC(NCc3cccc(N(C)C)c3)CC2)cc1", "XTT viability": 98.6},
      {"molecule": "CCOc1ccc2cc(-c3nn(CC4CCN(C)CC4)c4ncnc(N)c34)ccc2c1", "XTT viability": 44.3},
      {"molecule": "CCN(CC)S(=O)(=O)c1ccc(Cl)c(C(=O)Nc2ccc3nc(C)sc3c2)c1", "XTT viability": 87.9},
      {"molecule": "CCOc1ccc(-c2nc(CNCCc3ccc(F)cc3)cs2)cc1", "XTT viability": 2.26},
      {"molecule": "c1ccc(C[C@@H]2CN(c3nccc(Oc4ccc(-n5ccnc5)cc4)n3)CCN2)cc1", "XTT viability": 94.4},
      {"molecule": "Nc1ncc(-c2cn[nH]c2)cc1-c1nc2cc(Cl)cnc2[nH]1", "XTT viability": 94.4},
      {"molecule": "Cc1ccccc1CN1CCC(O)(c2ccc(Cl)c(C(F)(F)F)c2)CC1", "XTT viability": 71.1},
      {"molecule": "Nc1ccc(C(=O)Nc2ccc(-c3nc4ccccc4o3)cc2)cc1", "XTT viability": 64.2},
      {"molecule": "Cc1ccc(NC(=O)CC2COc3ccccc3O2)cc1Cl", "note": "(stereo not given)", "XTT viability": 125},
      {"molecule": "CCCCc1ccc(C(=O)Nc2nccc3ccccc23)nc1", "XTT viability": 94.2},
      {"molecule": "Cc1[nH]c2cc(F)cc(F)c2c(=O)c1-c1ccc(Oc2ccc(OC(F)(F)F)cc2)cc1", "XTT viability": 74.6},
      {"molecule": "N=C(N)Nc1ccc(-c2ccc(-c3ccc(NC(=N)N)cc3Cl)o2)c(Cl)c1", "XTT viability": 61.7},
      {"molecule": "Cc1ccc2cc(C3NC(=O)c4ccccc4N3)c(Cl)nc2c1", "note": "(stereo not given)", "XTT viability": 99},
      {"molecule": "Cc1cc(Cl)ccc1NC(=O)CCc1ccc(S(=O)(=O)NCC(C)C)cc1", "XTT viability": 107},
      {"molecule": "O=C(CN1CCOCC1)Nc1ccc2ncnc(Nc3ccc(OCc4cccc(F)c4)c(Cl)c3)c2c1", "XTT viability": 125},
      {"molecule": "O=C(CCC1CCCCC1)Nc1cccc(-c2nnc(-c3ccco3)o2)c1", "XTT viability": 145},
      {"molecule": "c1ccc(Oc2ccc(-c3cc(N4CCOCC4)[nH]n3)cc2)cc1", "XTT viability": 112},
      {"molecule": "O=C(Nc1nc(-c2ccccn2)cs1)C1CC1c1ccccc1F", "note": "(stereo not given)", "XTT viability": 71.7},
      {"molecule": "Cc1nn2c(O)c3c(nc2c1-c1ccc(F)cc1)CCCC3", "XTT viability": 113},
      {"molecule": "COc1cncc(-c2cncc(N3CCN(c4ccncc4)CC3)n2)c1", "XTT viability": 103},
      {"molecule": "O=C(Nc1ccccc1-c1nc2c(C(=O)O)cccc2o1)c1ccccc1", "XTT viability": 54.1},
      {"molecule": "FC(F)(F)c1cc(NCCc2ccccc2)nc(-c2ccccn2)n1", "XTT viability": 58.7},
      {"molecule": "CCC(NC(=O)c1ccccc1NC(=O)c1ccc(C)cc1)C(=O)OC", "note": "(stereo not given)", "XTT viability": 82.9},
      {"molecule": "CC(C)(C)c1cnc(NC(=O)c2ccccc2O)s1", "XTT viability": 79.9},
      {"molecule": "O=C(c1cc2ccccc2o1)N1CCN(Cc2ccc3c(c2)OCO3)CC1", "XTT viability": 110},
      {"molecule": "CC(=O)Nc1ccc(NC(=O)c2cc(-c3cc(Cl)ccc3O)[nH]n2)cc1", "XTT viability": 94.2},
      {"molecule": "c1csc(-c2cnc3sc(NCC4CCOCC4)nn23)c1", "XTT viability": 95.7},
      {"molecule": "CC(C)(C)n1nc(Cc2cccc3ccccc23)c2c(N)ncnc21", "XTT viability": 85.5},
      {"molecule": "N#Cc1ccc(-c2cnc(N)c(-c3ccc(C(N)=O)cc3)n2)cc1", "XTT viability": 113},
      {"molecule": "COc1ccc(-c2cnc3ccc(N4CCCC4)nn23)cc1OC", "XTT viability": 60.5},
      {"molecule": "O=C(C1CCN(c2cc(-n3cccc3)ncn2)CC1)N1CCc2ccccc2C1", "XTT viability": 96.4},
      {"molecule": "CCOC(=O)c1cc(-c2csc(Nc3c(C)cc(C)cc3C)n2)on1", "XTT viability": 95.6},
      {"molecule": "CC(C)(C)C1CCC(CC2=C(O)C(=O)c3ccccc3C2=O)CC1", "note": "(stereo not given)", "XTT viability": 71.7},
      {"molecule": "O=C(Nc1ccc(N2CCNCC2)cc1)c1ccn2ncc(-c3cccc(Cl)c3)c2n1", "XTT viability": 7.7}
    ]}
  ]
}
